The molecules below were run on HEK293 WT BDD-FVIII-Gluc (assay: secreted FVIII-Gluc luciferase Z-score vs DMSO control; higher = more FVIII-Gluc secretion). Settings: 5 µM.
Procedure: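 Natural plant-compound library (480 compounds, ST catalogue IDs) screened on HEK293 cells stably expressing WT BDD-FVIII-Gaussia luciferase fusion at 5 µM. Secreted Gluc activity in the medium is given as a Z-score relative to DMSO controls.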

SMILES	secreted FVIII-Gluc luciferase Z-score
CCCCC/C=C\C/C=C\C/C=C\C/C=C\CCCC(=O)O	0.604
Cn1ccc(O)c(C#N)c1=O	0.00283
C=C1CC/C=C(\C)CC[C@@H]2[C@@H]1CC2(C)C	0.299
CO[C@H]1/C=C/O[C@@]2(C)Oc3c(C)c(O)c4c(O)c(c(C=O)c(O)c4c3C2=O)NC(=O)/C(C)=C\C=C\[C@H](C)[C@H](O)[C@@H](C)[C@@H](O)[C@@H](C)[C@H](OC(C)=O)[C@@H]1C	1.13
O=c1c(O)c(-c2ccc(O)cc2)oc2cc(O)cc(O)c12	-0.239
COc1ccccc1-c1oc2ccccc2c(=O)c1O	-0.65
Cc1cc(O)cc(O)c1	0.642
CC(C=CC1=C(C)CCCC1(C)C)=CC=CC(C)=CCO	0.89
COc1ccc2c3c1O[C@H]1C[C@@H](O)C=C[C@@]31CCN(C)C2	0.615
CC(=O)[C@@H]1[C@H]2[C@H](C(=O)[C@H]3OC[C@@H]2O3)[C@H]2C=Cc3ccccc3N21	0.187
Cc1ccc2oc(-c3ccccc3)c(O)c(=O)c2c1	1.13
COc1cc2oc(-c3ccccc3)cc(=O)c2cc1O	0.564
CC(=O)OC1CCC2(C)C3CCC4(C)C(CC5CCCCC54C(C)=O)C3CC(=O)C2(O)C1 (centres undefined)	0.153
CC(=O)c1c(O)c(C)c(O)c2c1OC1=CC(=O)C(C(C)=O)C(=O)[C@@]12C (some centres undefined)	-5.07
CC1OC(OCC2OC(Oc3c(-c4ccc(O)c(O)c4)oc4cc(O)cc(O)c4c3=O)C(O)C(O)C2O)C(O)C(O)C1O (centres undefined)	-0.909
O=C1c2ccccc2C(=O)c2c1ccc(O)c2O	0.508
C=C1CCC(O)C/C1=C\C=C1/CCCC2(C)C1CCC2C(C)CCCC(C)C (centres undefined)	-1.24
O=C(/C=C/c1ccc(O)cc1)c1ccccc1O	0.315
COc1ccc2c3c1OC1C(O)C=CC(C=C2)C31CCN(C)C (centres undefined)	-0.171
C[C@H](CCC(=O)O)[C@H]1CC[C@H]2[C@@H]3[C@H](O)C[C@@H]4C[C@H](O)CC[C@]4(C)[C@H]3C[C@H](O)[C@]12C	-0.337

SMILES	secreted FVIII-Gluc luciferase Z-score
O=c1c(O)c(-c2ccc(O)c(O)c2)oc2c(O[C@@H]3O[C@H](CO)[C@@H](O)[C@H](O)[C@H]3O)c(O)cc(O)c12	1.19
C=C[C@@](C)(O)CC[C@@H]1[C@@]2(C)CCCC(C)(C)[C@@H]2CC[C@@]1(C)O	0.556
CC1(C)[C@@H]2CC[C@@]1(C)C(=O)C2	0.363
CCn1nc(C(=O)O)c(=O)c2cc3c(cc21)OCO3	-1.17
COC(=O)[C@H]1[C@H]2C[C@H]3c4[nH]c5ccccc5c4CCN3C[C@H]2CC[C@@H]1O	-0.252
N=c1ccn2c(n1)OC1C2OC(CO)[C@H]1O (some centres undefined)	-1.3
CC1=CC(=O)C2CC1C2(C)C (centres undefined)	0.115
CC(C)(CO)[C@@H](O)C(=O)NCCCO	1.71
C1CCN2C[C@H]3C[C@H](CN4CCCC[C@@H]34)[C@H]2C1	1.26
O=c1c(O)c(-c2ccc(O)cc2O)oc2cc(O)cc(O)c12	0.571
CO[C@H]1/C=C/O[C@@]2(C)Oc3c(C)c(O)c4c(O)c(c(/C=N/N5CCN(C)CC5)c(O)c4c3C2=O)NC(=O)/C(C)=C\C=C\[C@H](C)[C@H](O)[C@@H](C)[C@@H](O)[C@@H](C)[C@H](OC(C)=O)[C@@H]1C	-0.504
COc1cc2c(C=O)c3c4c(cc(OC)c(OC)c4c2cc1OC)CCN3C	0.315
COc1cc(CNC(=O)CCCCCCC(C)C)ccc1O	-0.541
O=c1cc(-c2ccc(O)cc2O)oc2ccccc12	0.498
C[C@H]1c2ccoc2CC2[C@H]1CCC1[C@@](C)(CC(=O)O)CCC[C@]21C (some centres undefined)	0.392
COc1ccc(OC)c(C2Nc3ccccc3NC3=C2C(=O)CC(C)(C)C3)c1Br (centres undefined)	0.0362
COC(=O)[C@H]1[C@H]2C[C@H]3c4[nH]c5ccccc5c4CCN3C[C@@H]2CC[C@@H]1O	-1.15
NC(CC(=O)O)C(=O)O (centres undefined)	0.487
COc1ccc([C@@H]2CC(=O)c3c(O)cc(O)cc3O2)cc1O	0.825

— the supplement of paper PMC12024529
